The record followed here is PubChem BioAssay (NCI).

The panel holds about 83,000 compounds, 20% with a hit somewhere; the sample as a whole holds those more often.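 Results are percent growth after 48 hours of single-concentration exposure. 100 means growth as in untreated cells, lower positive values show inhibition; negative values down to -100 show cell death.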 A number with no mark means an inactive call. Calls of active or inactive are those of the source. How the source made its calls: active means growth percent below 10; inactive means the rest.

In the test the test system is MDA-MB-468 breast. Description: NCI-60 one-dose screen, 48 h (100 = growth as untreated, 0 = no growth, -100 = all killed). As to conditions: 10 µM unless noted.
Regarding `O=C(O)c1cccc([N+](=O)[O-])c1O`, the growth was 102%.
On to `O=C1/C(=C\c2ccccc2)CN(C(=O)c2ccccc2)C/C1=C\c1ccccc1`, for which the growth is -48.6% (active).
For `C[C@H](Oc1cc(-c2cnn(C3CCNCC3)c2)cnc1N)c1c(Cl)ccc(F)c1Cl`, the growth was 34.9%.
`Clc1ccc(C2CC(c3cccc(Nc4ccncc4)c3)=NN2c2cc(Cl)cc(Cl)c2)cc1` (stereo not given): the growth is 84.9%.
For `COc1cc2c(c(OC)c1)C1c3ccccc3NC(=O)N1CC2` (stereo not given) the value was -0.759% (active); for `CCC(=O)N1C/C(=C/c2ccc(OC)cc2)C(=O)/C(=C/c2ccc(OC)cc2)C1`, -25.6% (active); for `C=CCn1c(SCC(=O)Nc2ccc(C(=O)/C=C/c3ccc(OC)cc3)cc2)nnc1-c1ccccc1`, 93.9%.
Take `O=C(N/N=C/c1ccccc1O)C(O)(c1ccccc1)c1ccccc1`: the growth was 38.2%.
Take `COc1ccc(S(=O)(=O)NCCNc2nccc(-c3c(-c4cccc(F)c4)nc4sccn34)n2)cc1`: the growth is 23.3%.
Turning to `O=S(=O)(Cc1cccc2c(CS(=O)(=O)c3ccc(Cl)cc3)cccc12)c1ccc(Cl)cc1`, the growth is 97%.
As to `CCCCc1nc2c(N)nc3ccccc3c2n1Cc1ccc(OC)cc1`, the growth is 41.2%.
As to `CN1CCN(c2ccc(Nc3nc(NCCCNS(=O)(=O)c4ccc(Cl)cc4)c4sccc4n3)cc2)CC1`, the growth is -47.7% (active).
Take `C=C1c2c(C)nn(-c3ccc(S(N)(=O)=O)cc3)c2N(C)C23CC1C1(C)c4c(C)nn(-c5ccc(S(N)(=O)=O)cc5)c4N(C)C(C)(CC12)C3` (stereo not given): the growth is 0.632% (active).
In the case of `COc1cc(-c2nc3occn3c2-c2ccnc(NCCNS(=O)(=O)c3ccc(Cl)cc3)n2)ccc1F`, the growth is 63.1%.
Take `COc1ccc(C(=O)/C=C/c2c(OC)cc(OC)cc2OC)c(OC)c1`: the growth was -25.1% (active).
In the case of `COc1ccc2c(c1)c(-c1nc(-c3c[nH]c4c(Cl)nccc34)cs1)cn2C`, the growth is -23% (active).
Regarding `CC(=O)c1c(Nc2ccc(F)c(F)c2F)[nH]c2c(F)cc(F)cc2c1=O`, the growth was -21.9% (active).
For the compound `COc1ccc2c(c1)cn1c3ccc(O)cc3[nH]c(=O)c21`, the growth is -6.77% (active).
On to `COc1ccc2c(c1)/C(=C1\S/C(=N/c3nnc(C)s3)NC1=O)C(=O)N2Cc1ccc(Cl)cc1`, for which the growth is 50.9%.
Take `O=C1c2ccccc2Cc2cccc(Cl)c21`: the growth was 92.7%.
For `O=C1/C(=C2\SC(=S)N(C3CC3)C2=O)SC(=S)N1C1CC1` the value was 88.7%; for `NS(=O)(=O)c1ccc(Cn2c(SCC(=O)N/N=C/c3ccccc3O)nc3ccccc3c2=O)cc1`, 52%.
With `COc1cc(/C=C/C(=O)c2ccc(NC(=O)CSc3nnc(-c4ccc(-c5nc6ccc(Cl)cc6[nH]5)cc4)o3)cc2)cc(OC)c1OC`, the growth is 103%.
For the compound `C/C(=N/NC(N)=S)c1ccc(Nc2nc(SCC(C)C)nc(-c3ccc(F)cc3)c2C#N)cc1`, the growth was -19.4% (active).
Take `O=C(Oc1ccc2c(c1)sc1nc(-c3ccccc3)[nH]c(=O)c12)C(F)(F)F`: the growth is 37.9%.
Turning to `c1ccc(Cn2nc3c(c2-c2ccccc2)-c2oncc2CC3)cc1`, the growth was 101%.
The figure for `Cc1ccc(-c2csc(N(C(=O)N3CCN(c4cc5c(cc4F)c(=O)c(C(=O)O)cn5C4CC4)CC3)c3ccccc3)n2)cc1` is -6.73% (active); for `CCOC(=O)C1=C(C)NC(C)=C(C(=O)OCc2ccccc2)C1c1cccc(C#N)c1` (stereo not given) it is 16%; for `CSC(=S)N/N=C(\C)c1ccccn1` it is -19.5% (active).
For `COc1ccc(NC(=O)c2sc3nc(C)c(C(=O)CCc4cccc(OC)c4)cc3c2N)cc1`, the growth is 29.6%.
In the case of `COc1ccc(C2=NN(C(C)=O)C(c3cn(Cc4ccc(Cl)cc4)c4ccccc34)C2)cc1` (stereo not given), the growth is 69.2%.
For `COc1ccc(Nc2ncc(C(N)=O)c(NCCCNC(=O)C3CCC3)n2)cc1`, the growth is 33.1%.
`CCCCNNC(=O)c1ccc(Br)cc1`: the growth is 60.1%.
Take `Cc1ccc(NC(=O)Cn2cc(CN3CCN(c4ccnc5cc(Cl)ccc45)CC3)nn2)cc1`: the growth is 88.1%.
The figure for `CCOC(=O)CNC(=O)Sc1ccc(C(C)(C)C)cc1` is 111%; for `NC(=N\N=C/c1ccc(O)cc1)/C(N)=N\N=C/c1ccc(O)cc1` it is 103%; for `CCCCC(=O)Nc1nc2ccc(SCCC)cc2s1` it is 20%.
In the case of `COc1cc2nnn3c4ncccc4c(N=O)c3c2cc1OC`, the growth is -50.9% (active).
On to `CC(=O)/C(=C/c1ccc(-c2ccccc2)cc1)C(=O)c1ccccc1`, for which the growth is 92.2%.
For `CN=C(NC)N/N=C(C)\C=N\NC(=NC)NC` the value was 121%.
